Results: PubChem BioAssay (NCI)
“And” between values parts separate entries of the source, which are not always exact repeats. Identical values can stand only once. Compounds without any hit were thinned out: in the full panel of roughly 83,000, 20% have a hit.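 96-well plates, one dose, 48 hours. Percent growth reported; active if below 10.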 A number with no mark means an inactive call. The source made the active and inactive calls.

Each molecule was assayed on MDA-MB-468 breast (assay: NCI-60 one-dose screen, 48 h (100 = growth as untreated, 0 = no growth, -100 = all killed)). Conditions: 10 µM unless noted.

For `CCCCC/C=C/C/C=C/CCCCCCCC1=NC(C)(C)CN1C(C)C`, the growth was -42.8% (active).
`COc1ccc2c(c1)C(Br)=C(CCO)C2c1ccccc1` (stereo not given) was tested, and the growth was -40.2% (active).
For `COc1cc(NC(C)CN(CC(C)C)C(C)C)c2ncccc2c1` (stereo not given), the growth was -15.4% (active).
With `CC1CCCc2sc3nc(NNC(=O)c4cnccn4)n(-c4ccccc4)c(=O)c3c21` (stereo not given) the growth was -31.8% (active) and -42.9% (active).
For `Clc1nc2ccccc2nc1-c1nnc(C2CCCCC2)o1`, the growth was 7.71% (active).
With `COc1cc(/C=N/NC(=O)c2ccccc2Nc2cccc(C(F)(F)F)c2)cc(OC)c1OC` the growth was -20.8% (active).
`O=C1C2=C(C(=O)c3c(O)ccc(O)c31)N(c1ccc(N3CCOCC3)nc1)Cc1ccccc1O2` was tested, and the growth was -60.8% (active).
In the case of `N#Cc1c(NC(=O)c2cccc(C(F)(F)F)c2)sc2c1CCC(=O)C2`, the growth is reported as -8.78% (active).
For `COc1ccc2cc(-c3cnc4nonc4n3)ccc2c1`, the growth was -2.09% (active).
`Oc1ccc2ccccc2c1N=Nc1nccs1` was tested, and the growth was -48.6% (active).
In the case of `COCCOCCOCc1n(Cc2ccc3ccccc3n2)c2ccccc2[n+]1Cc1ccc2ccccc2n1`, the growth is reported as -17.4% (active).

Point of comparison: `Nc1ccc(CC(=O)O)c(N)c1`, growth 88.5%. Against it:
- CC(C)c1ccc(-n2c(=S)[nH]c3sc4c(c3c2=O)CCC(=O)C4)cc1 — lower, 58.6%
- Cc1ccccc1C1=N[C@@H](Cc2ccccc2)C(=O)c2c(nc3ccccn23)N1 — higher, 104%
- CSc1nc2sc3cccc(Cl)c3n2c(=N)c1C#N — higher, 90.4%
- COc1cccc(N=Nc2cccc(OC)c2)c1 — lower, 87.2%
- COc1ccc2c(c1)CCNC21C(=O)Nc2c(Br)cc(Br)cc21 (stereo not given) — higher, 137%
- Cc1ncc(C#N)c(N)n1 — higher, 89.3%
- O=[N+]([O-])c1cccc2nsnc12 — higher, 93.1%
- CCN(CC)S(=O)(=O)c1ccc(NC(=O)CSc2nnc(C)n2-c2ccccc2)cc1 — higher, 90.6%
- O=C(Nc1cccc2ccccc12)c1cc2c(cc1Br)OCO2 — higher, 95.4%
- Cn1cc(-c2csc(-c3cn(CCCN4CCCCC4)c4ccc(F)cc34)n2)c2cccnc21 — higher, 91.7%
- CC1(O)OC(COc2ccc(Cl)cc2)COC1O (stereo not given) — higher, 105%
- CCOC(=O)c1sc(N)c(C(=O)OCC)c1C — lower, 59.4%
- COC(=O)c1ccc(C)cc1 — higher, 105%
- CC(=O)c1ccc2c(ccc3ccccc32)c1 — higher, 95.5%
- c1ccc(Nc2ccccn2)cc1 — higher, 111%
- COc1ccc(Br)c2c1C(=O)CC2 — higher, 107%
- COc1cccc(C(=O)OCC(O)C(=O)NC23CC4CC(CC(C4)C2)C3)c1 (stereo not given) — lower, 88%
- COC1=CC(c2ccc[nH]2)=N/C1=C\c1[nH]c(C)c(CC(=O)NCc2ccccc2)c1C — lower, 27.3%
- COC(=O)[C@]12CC[C@@H](C)[C@H](C)[C@@H]1C1=CC[C@@H]3[C@@]4(C)C(C=O)=C[C@@](C)(COS(C)(=O)=O)[C@@H]4C(=O)C[C@@]3(C)[C@]1(C)CC2 — lower, 38%
- Cc1nn2c(-c3nc4ccc(Cl)cc4[nH]3)c(-c3ccc(F)cc3)nc2s1 — higher, 102%
- Cc1ccc(-c2nc(SCC(=O)Nc3nc(-c4ccc(Cl)cc4)cs3)[nH]c(=O)c2C#N)cc1 — higher, 117%
- COc1ccc2c(c1)C(=O)/C(=C/c1cccnc1)CC2 — higher, 100%
- Cc1cccc(N=Cc2ccccc2O)c1C — higher, 103%
- O=C1CC23OC(C(O)c4ccccc4N12)C1C(c2ccccc2)=NOC13 (stereo not given) — lower, 40.9%
- Clc1ccc(Cn2cc(-c3nc4ccc(Br)nc4n3Cc3ccc(Cl)cc3)c3cccnc32)cc1 — lower, 60.7%
- CC1=C(C(=O)n2c3ccccc3c3ccccc32)C(c2cccc([N+](=O)[O-])c2)C(C(=O)n2c3ccccc3c3ccccc32)=C(C)N1 — higher, 118%
- NC(=O)CN1C(=O)c2ccccc2C1=O — higher, 107%

`N#Cc1c(N)nc2c(c(-c3ccc(Cl)cc3)nn2-c2ccccc2)c1C#N` gave a growth of 90.1% [100 µM].
